Values joined by “and” are separate entries in the source; they are usually repeats but may differ in a detail not shown here. Equal values may be shown once. Compounds without any hit were thinned out: in the full panel of roughly 83,000, 20% have a hit.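 Treatment: one concentration, 48 hours, 96-well format. Scoring: percent growth, with anything below 10 considered active.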 Values without a mark were called inactive. Active and inactive are the calls of the source.
These molecules were tested on MDA-MB-468 breast (assay: NCI-60 one-dose screen, 48 h (100 = growth as untreated, 0 = no growth, -100 = all killed)). Settings: 10 µM unless noted.

Q: With `COC(=O)[C@@H](C)C[C@H](Cc1ccccc1)NC(=O)c1cccc([C@@H](C[C@H](C(C)C)N(C)C(=O)[C@@H](NC(=O)[C@H]2CCCCN2C)C(C)C)OC(C)=O)n1` as the molecule, how does the growth read?
A: 10.1%

Q: `Fc1ccc2c(c1)c(-c1nc(-c3c[nH]c4ncccc34)cs1)cn2CCN1CCOCC1` was tested. Which growth did it give?
A: 43.8%

Q: How did the growth turn out when `CCC(=O)Nc1ccc(Cl)c(Cl)c1` was run?
A: 101%

Q: How did the growth turn out when `Cc1ccc(NC2=N[C@]34CC(=O)CC[C@]3(C)[C@H]3CC[C@]5(C)C(=O)CC[C@H]5[C@@H]3C[C@@H]4S2)c(C)c1` was run?
A: 17%

Q: For `CC(=O)[O][Hg][c]1c(N)c(C)cc(C)c1F`, which growth is on record?
A: -26.7% (active)

Q: `CC[C@H](C)[C@H]1O[C@]2(C=C[C@@H]1C)C[C@@H]1C[C@@H](C/C=C(\C)[C@@H](O[C@H]3C[C@H](OC)[C@@H](O[C@H]4C[C@H](OC)[C@@H](NC)[C@H](C)O4)[C@H](C)O3)[C@@H](C)/C=C/C=C3\CO[C@@H]4[C@H](O)C(C)=C[C@@H](C(=O)O1)[C@]34O)O2` was tested. Which growth did it give?
A: -68.8% (active)

Q: For `C[C@]12C[C@H](O)[C@H]3[C@@H](CCC4=CC(=O)CC[C@@]43C)[C@@H]1CC[C@@H]2O`, which growth is on record?
A: 99.7%

Q: How did the growth turn out when `O=C(/C=C/c1ccccc1)N[C@@H](CO)Cc1cnc[nH]1` was run?
A: 102%

Q: With `CC1(C)N=C(N)N=C(N)N1c1cccc(C(=O)Nc2cccc(S(=O)(=O)F)c2)c1` as the molecule, how does the growth read?
A: 94.6%

Q: With `COc1ccc(/C(C)=C(\c2ccc(OCCN3CCOCC3)cc2)c2ccc(OC(=O)Cc3ccccc3)cc2)cc1` as the molecule, how does the growth read?
A: 104%

Q: How did the growth turn out when `CC1(C)C=Cc2c(ccc3c2[N+]([O-])=C2C3=C[C@@]34NC(=O)[C@]5(CCCN5C3=O)C[C@@H]4C2(C)C)O1` was run?
A: 8.16% (active)

Q: How did the growth turn out when `COc1ccc(-n2c(C)nc3cc(OC)c(OC)cc3c2=O)cc1OC` was run?
A: 114%

Q: Which growth does the source give for `CC(C)(C)[Si](C)(C)OC1[C@@H](O[Si](C)(C)C(C)(C)C)[C@@H](CNC(=O)NC(=O)CF)O[C@H]1n1cnc2c(NC(=O)Nc3ccccc3)ncnc21` (some centres undefined) here?
A: 90.5%

Q: How did the growth turn out when `Cc1ccc(C(=O)OC(C(=O)O)C(OC(=O)c2ccc(C)cc2)C(=O)O)cc1` (centres undefined) (tested in a mixture with another compound) was run?
A: -12.2% (active)

Q: Which growth does the source give for `Cc1ccc2oc(=O)c3c(c2c1)OC(N)=C(C#N)C3c1ccco1` (centres undefined) here?
A: 91.4%

Q: For `CCOP(=O)(OCC)C(O)c1ccccc1Cl` (centres undefined), which growth is on record?
A: 103%

Q: For `Cc1sc2c(c1C)C(c1ccc(Cl)cc1)=N[C@@H](CC(=O)OC(C)(C)C)c1nnc(C)n1-2`, which growth is on record?
A: -10.8% (active)

Q: How did the growth turn out when `O=C(O)C(O)c1ccc(Cl)cc1` (centres undefined) was run?
A: 84.9% and 112%

Q: For `COc1cc2c(c(OC)c1OC)-c1ccc([O-])c(=O)cc1[C@@H](NC(C)=O)CC2.COc1cc2c(c(OC)c1OC)-c1ccc([O-])c(=O)cc1[C@@H](NC(C)=O)CC2.[Cu+2]`, which growth is on record?
A: 2.02% (active)

Q: For `COc1cc(C2CC(=O)Nc3nc(N)[se]c32)c(OC)c2c1OCO2` (centres undefined), which growth is on record?
A: 109%

Q: For `Cc1cc(Br)c([N+](=O)[O-])cc1[N+](=O)[O-]`, which growth is on record?
A: 58.4%

Q: Which growth does the source give for `CN(C)CCCOc1ccc2c(c1)c(C(=O)C(=O)NCCO)cn2Cc1ccccc1` here?
A: 117%

Q: Which growth does the source give for `CCN1CC2(CN(CC)C1=S)C(=O)NC(=O)NC2=O` here?
A: 116%

Q: How did the growth turn out when `CCCCOC(=O)c1ccccc1C(=O)O.CCCCOC(=O)c1ccccc1C(=O)O.[Cu+2]` was run?
A: 103%

Q: `Cn1cc(C=O)c2nccnc21` was tested. Which growth did it give?
A: 98.1%

Q: With `O=[N+]([O-])c1ccc(P(=O)(O)O)cc1` as the molecule, how does the growth read?
A: 102%

Q: How did the growth turn out when `O=C(CC1(O)C(=O)Nc2ccc(Br)cc21)c1ccc(C(=O)NCC2CCC3(CC2)OOC2(CCCCC2)OO3)cc1` (centres undefined) was run?
A: 48.7%

Q: How did the growth turn out when `O=C(c1ccccc1O)c1[nH]c(Cl)c(Cl)c1-n1c(C(=O)c2ccccc2O)cc(Cl)c1Cl` was run?
A: -13.8% (active)

Q: How did the growth turn out when `CCN1C(=O)CC(=O)N(CC)C1=S` was run?
A: 93.1%

Q: Which growth does the source give for `CN1CCc2cc3c(cc2C1O)OCO3` (centres undefined) here?
A: 99.4% and 108%

Q: With `COC(=O)[C@@H](C)C[C@H](Cc1ccccc1)NC(=O)c1nc([C@@H](C[C@H](C(C)C)N(C)C(=O)[C@@H](NC(=O)[C@H]2C[C@H](O)CCN2C)C(C)C)OC(C)=O)sc1C(C)C` as the molecule, how does the growth read?
A: -0.0807% (active)

Q: For `C[C@]12CCc3sc(Nc4ccc(F)cc4F)nc3C1=CC[C@@H]1[C@@H]2CC[C@]2(C)C(=O)CC[C@@H]12`, which growth is on record?
A: 23.3%

Q: How did the growth turn out when `Brc1ccc2c(c1)c(-c1nc(-c3c[nH]c4ncccc34)cs1)cn2CCN1CCCCC1` was run?
A: 79.2%

Q: How did the growth turn out when `NC(N)=N/N=C\c1c[nH]c2ccc(Br)cc12` was run?
A: -6.01% (active)

Q: For `CC1=C(CN(O)C(N)=O)C2=C(C)C3(CC3)[C@](C)(O)C(=O)C2=C1`, which growth is on record?
A: -65.6% (active)

Q: With `CCCCCCCCCCCCNC(c1ccccc1)C(O)c1ccccc1` (centres undefined) as the molecule, how does the growth read?
A: 48.5%

Q: With `CNC(=O)Oc1cccc(N(C)C)c1` as the molecule, how does the growth read?
A: 92.7%

Q: For `CC(=O)OCC1O[C@@H]([S-])C(OC(C)=O)[C@H](OC(C)=O)[C@@H]1OC(C)=O.[Au+].c1ccc(CN2[CH-]N(Cc3ccccc3)C(c3ccccc3)=C2c2ccccc2)cc1`, which growth is on record?
A: -61.7% (active)

Q: With `CN(C)C(=O)Oc1ccccc1-c1ccccc1` as the molecule, how does the growth read?
A: 99.7%

From PubChem BioAssay (NCI)
